Assay results as given in PubChem BioAssay AID1508600 (Functional Genomics Laboratory (NCATS/FGL), 2020).
Hit rate of the full screen: of about 53,000 sequences, about 3,700 (7%) were called active. Only a selection was taken, and actives are over-represented in it overall. Values without a mark were called inactive.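 The calls were made as follows: active = gene knockdowns whose robust z-score for IL-1 alpha signal is at least 2 or at most -2, so actives lie on both sides; inactive = the rest.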

Experiment: Components of the Cytosolic LPS Sensing Pathway: Gene Identification via Genome-wide siRNA Screen;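 also: robust z of the log signal after scaling to non-targeting control siRNA wells of the plate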
Details: RAW264.7 macrophages, IL-1a HTRF, actives lie on both sides, screened at 100 nM (by protocol), cells primed 5 h with Pam3CSK4 first
In short: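 RAW264.7; siRNA 100 nM final, RNAiMAX, 48h 37 degrees C; Pam3CSK4 5 h; LipidA + TransIT-TKO 24 h; IL-1a HTRF; CellTiter-Glo viability; robust z vs negative-control median.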

In order of falling z-score:
1. GGACAUAUAGCUGAUUUCUTT against Ctdsp2  1.97
2. GCUAAUAGUCAUUAAACUGTT against Zfp2  1.76
3. GCUCUGCUAUCGUGAUCUGTT against Kctd13  1.68
4. GGACAUUGUCACAUCAUUCTT against Slc2a6  1.64
5. CCCACUGCCAAGUACAAUGTT against Dmwd  1.44
6. GGGCUCUACAGUUUUUAAUTT against Atp5g3  1.31
7. GGCUAGAUGACAACCGCAUTT against Flrt1  1.13
8. GGACUGUUGCAUGACUCUCTT against Evc  1.08
9. GGAAUUUGUGACCAACUAUTT against Rbm4b  1.07
10. GGUAUGAUGGGAAAUUUUUTT against Tmod2  1.07
11. GCAGAUAAUCUAGCAAAGATT against Agps  0.903
12. CGACCUGACUUUUCUUAGGTT against Dynlrb2  0.855
13. GCAGUUUCGUUCCUACUCGTT against Cdkn2aipnl  0.796
14. GCUCAACGAAACAAUACCGTT against Il2rb  0.737
15. CCUUAGGAUCGUCUUAUUATT against Zic2  0.619
16. GGAAUCGGUGUAUUCGUUUTT against Sectm1b  0.593
17. GCCAUCGAUGUACUGAGCUTT against Psme2  0.525
18. GGGCAUCAGCUAUUAAAGATT against Tpmt  0.488
19. GCUGACCACUUCAAGGUUGTT against Lgals3  0.468
20. GCAAUGUCGCCAAACGUAATT against Ikzf1  0.457
21. GGGAUGGAAACCCUGGAUCTT against Col3a1  0.438
22. GGGUAUUUUCACUGAAAGUTT against Ltbp3  0.431
23. GCAUUUCCUAUAAUCGUUGTT against Olfr360  0.371
24. CCUUGACCCAGAUUGAGAATT against Xkr6  0.363
25. GGGCAUUGAAGCAAAUAUATT against Tmprss15  0.323
26. GGUAGAGAGCUCAACAGGGTT against Klrb1c  0.287
27. GGAACUGAAUGCGGAAUUCTT against Chil1  0.261
28. GGUGACUUGUAAAGAUUUUTT against Dstn  0.234
29. GGAGUUCACGGAUCUUGAGTT against Ppp1r37  0.226
30. GGCAACUUUGUUAUAUACATT against Ctr9  0.212
31. CGAAAUGACAGUGUUAUUCTT against Mpl  0.185
32. GGUUUCUUCAUCUUGUAUUTT against Gjd4  0.184
33. GGAUCUUCUACACAGUAAATT against Ppp2r3d  -0.0431
34. CGAGAAGAACUGUGUAAAGTT against Vldlr  -0.184
35. GCCUCAAUGGCACUCAAAUTT against Mdc1  -0.217
36. CCCGAGACCAUUAAUGAUUTT against Snx3  -0.306
37. CCGAAAUCCUACAUAUAUGTT against B430209F14Rik  -0.306
38. UUGUGAUUCCAAUUUCCCUTT against Olfr1330  -0.32
39. GAUACAGACCUUGCUCUUCTT against Olfr714  -0.421
40. GGGUGAGACUUUUAUUAUUTT against Epdr1  -0.468
41. GCGACAACUGUGAUAUACCTT against Liph  -0.485
42. GGAGACAGAAAGAGAAAAGTT against Pou3f2  -0.578
43. GGUUGAAGUCACAAAAGAATT against Prkg1  -0.619
44. GCACCCAAACUUAAAAUAGTT against Spink10  -0.69
45. GUAUGGAUGUGGAAGCCUCTT against Olfr1417  -0.77
46. CCAUAUCAGGCAUAGCAGUTT against Nthl1  -0.772
47. GGCAUUUCUGUUCUGUAAGTT against Sh3bgrl  -0.783
48. GGUCAGAGUGCCUCUUGAATT against Slc7a5  -0.8
49. GGAAGACAAAGUCUGGGUGTT against Hpx  -0.915
50. GGAGAAGUUCCCUAACAUGTT against Ppan  -1
51. GGGCUUGAAAUUGAAAUGUTT against Ccl9  -1.09
52. GGGAGUUAUAUAAAUGCAUTT against Taf7l  -1.13
53. GGCCAGUGUAUUUGACCUGTT against Slc22a18  -1.24
54. GGCUGUCCGUACCUAUAAATT against Cpb1  -1.26
55. GCCAGUAAGGAAUUCAACUTT against C3  -1.29
56. CGAACCCUAGCGGAAAUUGTT against Nono  -1.54

For GGCAAUCAUUGGACUAUACTT against Nckap1, the z-score was -2.81 (active).
For GGGAAGGAGAGUAUUCCAATT against Mrpl14, the z-score was 3.44 (active).
For CCGUCUUCUGCUGUGGAACTT against Ctrc, the z-score was 2.6 (active).
In the case of GGUCAAAGAUGGAGUAAAUTT against Tmem87a, the z-score is reported as -2.31 (active).
For GGAUGGUCGAAACAAUAACTT against Stk32b, the z-score was 2.16 (active).
In the case of GCUUGCACUGGACUCAACUTT against Pax4, the z-score is reported as -2.76 (active).
With GCCUUACUGGGUUACUUGUTT against Cdkn2d the z-score was 3.22 (active).
With GGUUCUGGAGCAAAUCCACTT against Styk1 the z-score was 2.37 (active).
In the case of GGUGGGAAGAUAGAUAAAATT against Mamstr, the z-score is reported as 3.28 (active).
In the case of GCUUGAAUUUCUGUGGAGGTT against Olfr1320, the z-score is reported as -2.44 (active).
With GGGAAAAGAAAGUACCUACTT against Zcchc10 the z-score was 2.26 (active).
For CACAGAACAUCAUCUCCCATT against Olfr887, the z-score was -2.79 (active).
For GGUCCUACAGGAGAAGAUCTT against Tekt2, the z-score was -2.09 (active).
